In the library only some 2.2% were active in any assay of this set; here they are far more common.
TMEM16A inh: inhibitors of mouse TMEM16A calcium-activated chloride channel | Q8BHY3 | HEK293 TMEM16A/YFP iodide influx fluorescence, ionomycin | normalized B-score (activity score, 25-100; higher = stronger inhibition) at 10 µM | hit rate 1.2% among 310,000 | AID 588511;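 active = ratio plate-corrected score three or more library SD toward inhibition, starting fluorescence score within five deviations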;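 note: score derived from kinetic fluorescence span divided by baseline fluorescence per well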
TMEM16A act: mouse TMEM16A channel activation, primary screen | Q8BHY3 | B-score at 10 µM | HEK293 TMEM16A/YFP-H148Q/I152L, iodide quench fluorescence; active compounds read low | hit rate 0.3% among 340,000;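 active = fluorescence-ratio B-score plate-corrected deviation score at least 3 library SD below zero, with starting fluorescence score within 5 deviations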;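 note: channel opened by trigger with iodide after compound preincubation; score built on the fluorescence ratio of max minus min over baseline; more negative score means more quench and so TMEM16A activation or potentiation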
CHO-K1 Ca ag: nonselective activator or artifact in parental CHO-K1 cells. activation, % at 3 µM. hit rate 0.48% among 360,000. Fluo-8 calcium fluorescence; scaled to maximal ATP response, vehicle zero; in the data active = activation above about 15%;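 note: untransfected CHO-K1 host cells lacking M1 receptor as counterscreen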
CHO-K1 Ca antag: M1 antagonist counterscreen hit in parental CHO-K1 cells; inhibition, % at 3 µM; hit rate 0.6% among 360,000; ATP-induced calcium, Fluo-8 fluorescence;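 active = inhibition above a per-plate cutoff, the plate's mean sample inhibition plus 3 SD, cut at about 24% in these data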;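 note: 0% = DMSO plus EC80 ATP and 100% = DMSO alone without ATP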
M1 PAM parental: M1 PAM counterscreen hit in parental CHO-K1 cells. ATP EC20, Fluo-8 calcium fluorescence; 0% at ATP EC20, 100% at ATP max. activation, % at 3 µM. hit rate 0.02% among 360,000. AID 602247;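 active = activation above the run cutoff, the mean activation of all test compounds plus 3 SD, cut at about 40% in these data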;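 note: peak over basal fluorescence ratio in a 140 s read after ATP addition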
NTR1 agonist: activates human neurotensin receptor 1; activation, % at 20 µM; AID 493036; NTR1-U2OS beta-arrestin-GFP spot imaging, agonist mode; hit rate 0.17% among 330,000;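 active = activation at or above 40% of the spot to cytoplasm intensity ratio, with at least 20 cells analyzed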;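 note: 0% = DMSO without peptide and 100% = 100 nM NTR1 peptide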
* marks the source's active call; other numbers are inactive results; i = inactive; · = not tested or not shown.

SMILES | TMEM16A inh | TMEM16A act | CHO-K1 Ca ag | CHO-K1 Ca antag | M1 PAM parental | NTR1 agonist
CC(C)(C)c1ccc(S(=O)(=O)Nc2ccc(Cc3ccncc3)cc2)cc1 | i | i | 11 | 24* | 8 | 25
O=C(Nc1ncccc1O)c1cccc(S(=O)(=O)N2CCCC2)c1 | i | i | 0 | 26* | -12 | 0
O=C(On1c(-c2ccccc2)nc2ccccc2c1=O)c1ccco1 | 100* | i | 0 | -10 | 26 | 1
O=C(c1ccccc1)c1nn(-c2ccccc2)c(=O)cc1C(F)(F)F | i | i | -1 | -14 | 2 | -2
CCc1nc2c(OCc3ccccc3C)cccn2c1N(C)C(=O)c1ccco1 | · | · | 0 | 2 | 7 | ·
CCOC(=O)N1CCN(c2c(-c3ccc(C(C)C)cc3)c(=O)c2=O)CC1 | i | i | -1 | 26* | -7 | 1
Cc1ccc(CN/C=C/C(=O)c2ccc(Br)cc2)cc1 | 100* | i | 2 | -26 | 30 | 4
O=Cc1ccc(-c2ccccc2C(=O)O)o1 | i | i | -1 | 29* | -19 | -1
Cc1ccccc1NC(=O)Nc1ccc(C(F)(F)F)cc1 | i | i | 11 | 24* | -9 | 0
Cc1ccc(S(=O)(=O)N2C[C@@H](C)[C@]3(C2)[C@H](O)[C@H](OC(=O)NCc2ccccc2F)C[C@H]2C(=O)N(c4ccccc4)C(=O)[C@H]23)cc1 | · | · | 1 | 8 | 1 | ·
Cc1ccc([N+](=O)[O-])c(OCCN2CCc3ccccc3C2)c1 | i | i | 0 | -4 | -8 | -1
CCOC(=O)C1=C(COC(=O)COc2ccc(C(=O)CC)cc2)NC(=O)NC1C (stereo unspecified) | 100* | i | 17* | 12 | -11 | 1
Cc1ccc(N(CC(=O)N/N=C/c2cccnc2)S(=O)(=O)c2ccccc2)cc1 | i | i | 1 | 5 | 2 | 0
CC1=NNC(=O)/C1=C\c1cn(-c2ccccc2)nc1-c1ccc(F)cc1 | · | -6.2* | 3 | 5 | 5 | ·
NC(=S)N/N=C\c1ccccc1OCc1ccccc1 | i | i | 0 | 0 | 8 | 7
CC(C)=CC(=O)N1CCC(n2nccc2NC(=O)CCc2ccccc2)CC1 | i | i | 0 | 40* | 7 | 3
COc1ccc(N(CC(=O)Nc2ccc(OC)cc2OC)S(=O)(=O)c2ccccc2)cc1 | i | i | 1 | -19 | 18 | 1
O=C(CCCc1nc2ccccc2s1)NNC(=O)CCN1CCN(Cc2ccccc2)CC1 | i | -22* | 0 | -8 | 3 | 0
COC(=O)[C@@]1(Sc2ccc(C)cc2)CC(=O)N(c2ccccc2)[C@@H]1c1ccccc1 | · | · | 6 | 10 | -5 | ·
CC(=O)Nc1ccc(CN2C(=O)C(Cc3ccccc3)ON=C2c2ncccc2C)cc1 (stereo unspecified) | · | · | 1 | 22 | -10 | ·
O=C(CCc1ccccc1)Nc1ccc(F)cc1F | i | i | 0 | -11 | 7 | 0
COc1ccccc1C=NN=C(NN=Cc1ccccc1OC)NN=Cc1ccccc1OC | · | i | 6 | 4 | 23 | ·
COC(=O)c1cccc(NC(=O)Nc2ccc(Cl)cc2Cl)c1 | i | i | 0 | 28* | -26 | 16
O=C(Nc1ncc(S(=O)(=O)c2ccc([N+](=O)[O-])cc2)s1)c1ccc2ccccc2c1 | 100* | i | 2 | -14 | 19 | 4
CNC(=O)C[C@H]1C(=O)N(c2ccccc2)C[C@@H]1CSC | · | · | 0 | -13 | 9 | ·
CC(=O)c1cnc(SCc2ccc(Cl)cc2)nc1C | i | i | 1 | -8 | 23 | 0
N#Cc1c(C(F)(F)F)cc(-c2ccccc2Cl)[nH]c1=O | 100* | i | 1 | -6 | 18 | 2
COC(=O)[C@]1(CC(C)C)N[C@H](c2ccc(-c3cccc(Cl)c3)cc2)[C@@H]2C(=O)N(C)C(=O)[C@@H]21 | i | -8.6* | 0 | -3 | -1 | 1
CSc1ncccc1C(=O)Nc1ccc(OC(F)(F)F)cc1 | i | i | 5 | -1 | -5 | 0

Screening results: PubChem, several laboratories
